# Source: PubChem BioAssay
# AMA1 RON2 block: qHTS for Inhibitors of AMA1-RON; Towards Development of Antimalarial Drug Lead: Primary Screen | AlphaScreen AMA1-biotinylated RON2 peptide binding | AID 720542, 2013 | 360,000 tested, 0.2% active | Potency, µM (series often up to 58.2 µM), inactives show at the top dose activity change, negative = inhibition, hits mostly inhibitors;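 also: 0% = vehicle wells and -100% = peptide control; nearly all actives have a fitted effect of over 45% in size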
#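 AMA1 (3D7) with his tag at 25 nM final met compounds first, then biotinylated RON2 peptide at 25 nM; detection used donor plus acceptor beads, 10 µg/mL apiece, read by AlphaScreen after 30 min at room temperature.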
# LmPK inhibitor: qHTS Assay for Inhibitors of Leishmania Mexicana Pyruvate Kinase (LmPK); AID 1721, 2009; purified LmPK, Kinase-Glo ATP luminescence, 1 h; Potency, µM (titrated, usually from 57.5 µM), for the others: at the top dose activity change, negative = inhibition, most hits filed as inhibitors; Q27686; 290,000 tested, 0.37% active
#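 Purified LmPK (0.1 nM) with 0.5 mM PEP and 0.1 mM ADP in imidazole buffer pH 7.2 with MgCl2/KCl, 1 h at room temperature. ATP formed was read by luciferase luminescence and normalized to no-enzyme and uninhibited controls.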
# AmpC inh no detg: qHTS Inhibitors of AmpC Beta-Lactamase (assay without detergent). AID 485341, 2010. AmpC nitrocefin hydrolysis, absorbance 480 nm, 0.0001% Triton. Potency, µM (titrated, usually from 57.1 µM), for inactives: at the top dose activity change, negative = inhibition, actives largely listed as inhibitors. 330,000 tested, 0.52% active. P00811;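 also: plate controls were no compound for no effect and no enzyme for full effect; nearly all actives have a fitted effect of over 20% in size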
# Target sequence (P00811 whole entry, looked up): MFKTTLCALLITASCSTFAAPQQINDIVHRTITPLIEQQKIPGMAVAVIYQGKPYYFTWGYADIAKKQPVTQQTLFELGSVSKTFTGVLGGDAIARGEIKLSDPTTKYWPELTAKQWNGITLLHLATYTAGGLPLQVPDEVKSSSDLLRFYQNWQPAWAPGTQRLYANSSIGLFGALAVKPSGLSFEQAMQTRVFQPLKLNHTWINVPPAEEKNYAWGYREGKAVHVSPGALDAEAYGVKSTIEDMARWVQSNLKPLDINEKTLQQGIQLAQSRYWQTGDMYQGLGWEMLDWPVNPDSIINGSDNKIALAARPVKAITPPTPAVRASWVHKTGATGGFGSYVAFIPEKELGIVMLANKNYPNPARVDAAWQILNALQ
#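 20 mM phosphate pH 7.0 + 0.01% (detergent screen) or 0.0001% Triton X-100; 5.3 nM AmpC reagent; cpd preinc 15 min RT; nitrocefin (800 uM stock) to start; A480 q20 s × 4 min; Activity was normalised to no-enzyme and no-compound control wells.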
# FBPA Giardia inh: qHTS Assay for Inhibitors of Fructose-1,6-bisphosphate Aldolase from Giardia Lamblia | A8B2U2 | purified Giardia FBPA | Potency, µM (series often up to 59.6 µM), for inactives: top-dose activity, negative = inhibition, most hits filed as inhibitors | 290,000 tested, 0.71% active; also: nearly all actives have a fitted effect of over 55% in size
# Target sequence (A8B2U2 whole entry, looked up): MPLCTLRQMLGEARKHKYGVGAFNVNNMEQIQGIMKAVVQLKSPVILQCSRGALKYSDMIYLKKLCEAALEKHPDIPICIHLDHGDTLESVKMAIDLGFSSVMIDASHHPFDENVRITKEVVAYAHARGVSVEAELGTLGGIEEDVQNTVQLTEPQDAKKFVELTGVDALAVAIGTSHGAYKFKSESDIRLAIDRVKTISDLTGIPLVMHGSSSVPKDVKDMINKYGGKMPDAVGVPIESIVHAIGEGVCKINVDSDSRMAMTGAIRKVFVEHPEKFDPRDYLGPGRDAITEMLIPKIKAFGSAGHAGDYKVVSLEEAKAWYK
#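 Giardia FBPA (40 nM reagent) was preincubated 10 min at RT with compound (up to 57.5 uM final), then substrate plus GAPDH/TPI/NAD/arsenate coupling system with diaphorase/resazurin was added; resorufin fluorescence (525/598 nm) was read after 20 min.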
# AmpC inh detg: qHTS Inhibitors of AmpC Beta-Lactamase (assay with detergent); AmpC hydrolysis of nitrocefin, absorbance 480 nm, 0.01% Triton; AID 485294, 2010; Potency, µM (top dose mostly 114 µM), inactives show at the highest dose activity change, negative = inhibition, actives largely listed as inhibitors; 370,000 tested, 0.041% active; P00811;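 also: 0% = no-compound wells and -100% = no-enzyme wells; nearly all actives have a fitted effect of over 25% in size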
#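 20 mM phosphate pH 7.0 + 0.01% (detergent screen) or 0.0001% Triton X-100; 5.3 nM AmpC reagent; cpd preinc 15 min RT; nitrocefin (800 uM stock) to start; A480 q20 s × 4 min; Activity was normalised to no-enzyme and no-compound control wells.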
# * marks the source's active call; other numbers are inactive results; ? = inconclusive; · = no result shown; ! = a repeat was not active; [ ] = remark or other dose. The list is not random: actives were taken first. Their share in the collection is about 1.3%. Calls follow the shape of the dose curve; as a rule, active = well fitted curve in the direction sought with a large enough effect; inconclusive = small, poorly fitted or top-dose-only effect, or another doubt; inactive = no such curve, though single readings can be large; an effect the other way counts as inactive or inconclusive. Unless noted, % is scaled to controls: 0 for no effect and ±100 for the full control effect; potency is read from the fitted curve at half-maximal effect.
SMILES,AMA1 RON2 block,LmPK inhibitor,AmpC inh no detg,FBPA Giardia inh,AmpC inh detg
COc1ccc2c(c1)c(C(=O)N/N=C/c1cccc(O)c1)c(C)n2C,-5.7%,-2.7%,-39.3%,-12.7%,-12.3%
CCCc1nc(C(C)(C)O)c(C(=O)O)n1Cc1ccc(-c2ccccc2-c2nn[nH]n2)cc1,·,7.0%,-57.2%,-21.7%,44.7µM*
O=C(O)c1ccc(N2CCCCC2)cc1O,-4.3%,1.6%,-19.7%,5.4%,-7.5%
O=C(O)C[C@@H]1C(=O)O[C@@H]2C(COC(=O)c3cc(O)c(O)c(O)c3)O[C@@H](OC(=O)c3cc(O)c(O)c(O)c3)[C@@H](OC(=O)c3cc(O)c(O)c4c3[C@H]1[C@H](O)C(=O)O4)[C@H]2OC(=O)c1cc(O)c(O)c(O)c1 (some centres not stated),·,7.1%,-47.1%,3.97µM*,-3.2%
CCCSCCCNC(=O)c1ccc2c(c1)nc1n2CCCCC1,·,·,·,·,-1.5%
O=C1C=C(Nc2cccc3cccnc23)c2ccccc2C1=O,-5.8%,-1.9%,-39.3%,1.58µM*,5.1%
CC1=C(C)C(=O)C(N2CCOCC2)=CC1=O,4.4%,-21.4%,-9.2%,1.41µM*,-8.6%
CC(C)C[C@@H](CN)NC(=O)c1nc[nH]c1C(=O)N[C@@H](C)C(=O)CNC[C@H](C)NC(=O)c1nc[nH]c1C(=O)N[C@@H](CC(C)C)C(=O)O,71.5%,·,·,·,·
COc1ccc(NC(=S)N(CCc2c(C)[nH]c3ccc(C)cc23)Cc2ccco2)cc1,20.4%,-1.7%,17.8µM*,-3.8%,?
CC(C)C1C(=O)N(Cc2cn(CCC3OCCCO3)nn2)CCS(=O)(=O)N1Cc1ccc(-c2cccc(N(C)C)c2)cc1 (configuration not stated),-24.2%,·,·,·,·
COC(=O)C1=C(O)/C(=C\c2cc(C)n(-c3ccccc3C)c2C)N=C1C,7.1%,4.1%,-29.3%,7.06µM*,-3.0%
COc1ccc(N=C2C(=Nc3ccc(OC)cc3)N(c3ccc(OC)cc3)C(=S)N2C)cc1,6.7µM*,-8.9%,10.8%,-20.2%,1.7%
O=C(CSc1ccc2ccccc2c1Br)Nc1cccc(S(=O)(=O)NC2=NCCCCC2)c1,-13.7%,1.1%,7.08µM*,2.3%,-10.0%
Cc1cc(NC(=O)c2ccoc2C)no1,-7.0%,17.8µM*,-20.0%,-0.4%,?
O=c1c(-c2cc(O)c(O)c(O)c2)coc2cc(O)c(O)c(O)c12,·,·,·,5µM*,·
Cc1cccc(/C=C/C(=O)c2ccc(NC3=NCCCS3)cc2)c1,-22.3%,-6.2%,-28.2%,-3.9%,-1.1%
CN(CC(=O)NCCC1=CCCCC1)S(=O)(=O)c1ccc2c(c1)CCC(=O)N2,6.5%,-2.1%,3.16µM*,11.9%,?
Cc1ccc(NS(=O)(=O)c2cccc(C(=O)NNC(=O)c3cccn3C)c2)c(C)c1,40.1%,-2.0%,15.8µM*,·,1.2%
CN(C)S(=O)(=O)N(CC(=O)NCCSCc1c(F)cccc1Cl)c1ccccc1,·,·,·,·,28.8%
COC(=O)C(C(=O)OC)C1C=CCN(C(C)=O)C1 (configuration not stated),18.3%,·,·,·,·
COc1ccc(C(=O)N2CCOCC2c2cc(C(=O)NCc3ccccc3)no2)cc1 (configuration not stated),-0.5%,·,·,·,·
COC(=O)c1ccc(Cn2nc(-c3cc(C)ccc3C)ccc2=O)cc1,-0.2%,-2.3%,67.7%,3.3%,-4.6%
O=C(Nc1ccc2nc(-c3ccco3)c(-c3ccco3)nc2c1)N1CCCCCC1,11.9µM*,0.7%,-35.6%,?,2.7%
C/C(=N\NC(=O)Cc1ccc(Cl)cc1)c1cccc(NC(=O)c2cccnc2)c1,50.1%,-15.2%,-7.5%,·,-10.8%
CCOC(=O)CCC(=O)N1CCNC(=O)C1,-3.0%,-1.0%,11.2µM*,2.9%,5.6%
SMILES,AMA1 RON2 block,LmPK inhibitor,AmpC inh no detg,FBPA Giardia inh,AmpC inh detg
COc1cc(OC)c2ccc(=O)oc2c1C(CCN1CCN(c2ccccc2)CC1)c1ccc(N(C)C)cc1 (configuration not stated),25.1µM*,1.7%,75.0%,-6.2%,-2.7%
Oc1ccc2ccccc2c1-c1sc(Nc2ccccc2)n[n+]1-c1ccc(F)cc1,61.6%,-0.7%,-46.7%,0.5%,-11.3%
Cc1ccc2c(c1)N(C(=O)Nc1cccc3c1CCCC3)CCO2,·,·,·,·,25.0%
O=C(Nc1cccc(Cl)c1Cl)c1cc(S(=O)(=O)N2CCC3(CC2)OCCO3)ccc1F,·,·,·,·,9.5%
O=C1NC(=S)S/C1=C1\Sc2ccccc2N1CCCS(=O)(=O)O,6.2%,15.8µM*,-19.0%,?,?
CS(=O)(=O)c1ccc2nc(NC(=O)c3cccs3)sc2c1,11.6%,15.8µM*,-22.1%,5.5%,1.8%
COc1cc(NC(=O)C2(C)CCCN2C)cc(OC)c1OC (configuration not stated),6.8%,·,·,·,·
O=C(NNC(=O)c1ccccc1F)C1=NN(c2ccccc2)C(=O)CC1,108.1%,-5.9%,-9.2%,?,?
Cn1c(=O)c(=O)n(C)c2cc(S(=O)(=O)CCC(=O)N3CCOCC3)ccc21,3.6%,1.2%,3.98µM*,-4.8%,5.8%
O=C1/C(=C\c2cccnc2)CCc2ccccc21,-1.1%,15.8µM*,4.7%,0.1%,1.1%
COc1cc(C2Nc3cccc4cccc(c34)N2)cc(OC)c1O,-5.1%,-18.1%,31.6µM*,?,-3.2%
COc1ccc(/C(C)=N/OC/C(O)=C(\C#N)c2nc3ccccc3[nH]2)c(OC)c1,81.6%,7.5%,14.1µM*,-2.6%,-12.0%
CCN(CC)CCNC(=O)C1CCN(S(=O)(=O)N2CCCCC2)CC1,0.1%,-2.5%,0.282µM*,2.5%,2.0%
CCN(CC)S(=O)(=O)c1ccc2oc(C(=O)NCc3ccccc3OC)c(C)c2c1,·,·,·,·,-0.4%
C/C(=N\NC(=O)c1ccccn1)c1ccc(C(=O)O)s1,·,15.8µM*,18.8%,?,-3.6%
CCc1nnc(NC(=O)Cn2c(=O)oc3ccccc32)s1,-1.3%,4.8%,-16.4%,-1.5%,-11.2%
Cc1ccc(C)c(NC(=S)NCc2ccc3[nH]c4c(c3c2)CCCC4)c1,28.2%,8.0%,35.5µM*,1.4%,-4.8%
O=C(NCCO)OC1CC2CC1[C@H]1CCCCN1C2=O (some centres not stated),16.9%,·,·,·,·
COc1ccc(NC(=O)N2CCc3ccccc32)cc1,-10.1%,12.6µM*,-20.1%,-25.6%,-7.9%
CCOC(=O)c1ccc(NC(=O)Cn2nnc(-c3ccccc3F)n2)cc1,11.0%[11.6 µM],3.1%,35.5µM*,-0.5%,-1.8%
CS(=O)(=O)c1ccc(C(=O)OCC(=O)Nc2cccc(S(=O)(=O)N3CCCC3)c2)cc1,5.8%,·,-54.4%,·,-12.1%
CCc1ccccc1N1CC(c2nc3ccccc3n2CC(C)C)CC1=O (configuration not stated),·,·,·,·,-2.9%
